# Measurements published in ChEMBL document CHEMBL3988442, “University of Dundee, Small-Polar-MMV Screening Library” (2021).
# Biological target: Chromo domain-containing protein 1 (Saccharomyces cerevisiae (strain ATCC 204508 / S288c) (Baker's yeast)) (UniProt P32657)
# Assay: ScCHD-1 Enzyme Inhibition Assay
# Format: functional
# Parameters: scale not given: in the data most compounds retested in dose-response had high values
# Settings: 30 µM
# Sequence of Chromo domain-containing protein 1 (Saccharomyces cerevisiae (strain ATCC 204508 / S288c) (Baker's yeast)) (P32657 whole entry, the tested form may be a part): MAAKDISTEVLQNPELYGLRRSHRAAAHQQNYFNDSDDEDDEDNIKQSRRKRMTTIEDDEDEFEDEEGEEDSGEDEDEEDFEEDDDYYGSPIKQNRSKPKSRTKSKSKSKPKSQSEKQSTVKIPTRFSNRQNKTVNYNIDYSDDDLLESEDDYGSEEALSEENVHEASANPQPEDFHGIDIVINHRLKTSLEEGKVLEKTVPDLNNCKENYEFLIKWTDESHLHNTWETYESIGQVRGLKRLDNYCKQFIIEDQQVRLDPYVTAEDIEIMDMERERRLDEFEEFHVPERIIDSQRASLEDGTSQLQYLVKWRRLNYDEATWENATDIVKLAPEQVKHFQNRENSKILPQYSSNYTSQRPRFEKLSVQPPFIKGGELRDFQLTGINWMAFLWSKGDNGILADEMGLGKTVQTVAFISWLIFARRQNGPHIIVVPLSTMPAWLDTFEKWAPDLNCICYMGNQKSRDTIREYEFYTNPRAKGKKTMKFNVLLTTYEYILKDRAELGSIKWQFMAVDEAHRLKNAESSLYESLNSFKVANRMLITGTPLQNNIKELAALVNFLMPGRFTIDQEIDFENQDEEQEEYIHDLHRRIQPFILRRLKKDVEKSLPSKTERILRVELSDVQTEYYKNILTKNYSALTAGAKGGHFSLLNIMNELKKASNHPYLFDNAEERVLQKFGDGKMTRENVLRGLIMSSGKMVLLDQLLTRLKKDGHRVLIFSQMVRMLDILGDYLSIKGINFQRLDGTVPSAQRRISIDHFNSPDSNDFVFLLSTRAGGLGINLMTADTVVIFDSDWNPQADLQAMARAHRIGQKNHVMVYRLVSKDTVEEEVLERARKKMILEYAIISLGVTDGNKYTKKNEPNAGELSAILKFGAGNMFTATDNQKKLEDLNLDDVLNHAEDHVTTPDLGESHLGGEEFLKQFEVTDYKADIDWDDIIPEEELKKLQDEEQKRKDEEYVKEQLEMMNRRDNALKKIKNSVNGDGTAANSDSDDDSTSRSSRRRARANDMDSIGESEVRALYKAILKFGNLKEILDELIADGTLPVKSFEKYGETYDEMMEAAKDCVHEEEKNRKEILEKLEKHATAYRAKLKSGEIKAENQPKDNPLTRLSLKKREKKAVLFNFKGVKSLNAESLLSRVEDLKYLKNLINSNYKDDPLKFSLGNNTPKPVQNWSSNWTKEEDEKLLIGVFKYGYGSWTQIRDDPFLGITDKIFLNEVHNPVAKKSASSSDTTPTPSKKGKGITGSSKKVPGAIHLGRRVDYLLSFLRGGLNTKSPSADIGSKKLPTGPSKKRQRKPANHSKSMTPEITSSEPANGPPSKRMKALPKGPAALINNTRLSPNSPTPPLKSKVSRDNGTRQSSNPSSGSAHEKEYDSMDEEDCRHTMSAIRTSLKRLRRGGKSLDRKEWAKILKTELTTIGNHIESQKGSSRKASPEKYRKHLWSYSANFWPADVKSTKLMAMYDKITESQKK
row,SMILES,Percent Effect
1,CC(Nc1cccc(CN2CCOC2=O)c1)C(=O)N1CCNC1=O (stereo not given),-2.72%
2,COC[C@@H]1CC[C@H]2[C@H](CCN2S(=O)(=O)c2cccc(C)c2)O1,-2.87%
3,O=C(c1ccc(F)cc1F)N1CC[C@H](O)[C@@H](N2CCOCC2)CC1,-18.1%
4,COc1cccc(-n2nnc(C(=O)N3CCCC3)c2C)c1,-3.38%
5,Cc1nc(C(=O)N2CCc3c(nc(-c4ccncc4)[nH]c3=O)C2)cs1,-3.73%
6,CN1CCC/C1=N\S(=O)(=O)c1ccc(NC(=O)c2cccs2)cc1,-10.9%
7,c1csc(-c2nc(CNC3CCc4ncnn4C3)cs2)c1 (stereo not given),1.57%
8,Cc1ccc(C(=O)N2Cc3c(CN4CCCCC4)nn(C)c3C2)cc1C,-3.91%
9,O=C1CC2(CCN(CC3CC3)C2)CN1c1ccc2c(c1)OCO2 (stereo not given),-4.12%
10,COCc1nc(C(=O)NS(=O)(=O)c2ccc(C)cc2C)cs1,-0.274%
11,Cc1nn(C)cc1CCC(=O)N1CCCC(n2cncn2)C1 (stereo not given),-4.09%
12,COCC(=O)N1CCC2(CCN(Cc3ccccn3)CC2)CC1,15%
13,COc1ccccc1OCC(=O)NS(=O)(=O)c1ccc(C)s1,-3.45%
14,Cc1ncsc1C(=O)N(Cc1cccnc1)C1CC1,-2.14%
15,Cn1cnc2c1CCN(CCS(=O)(=O)c1ccccc1)C2,-6.73%
16,CN(C(=O)Cc1c[nH]c2ccccc12)C1CCN(c2ccccn2)CC1,-14.4%
17,CC1COCCN1C(=O)c1cccc(OCc2cscn2)c1 (stereo not given),-2.42%
18,Cn1cccc1C(=O)N1CCCC2(CCCN2Cc2cccnc2)C1 (stereo not given),-0.361%
19,CC(C)(C)c1n[nH]c(C2CN(C(=O)CCc3cscn3)CCO2)n1 (stereo not given),-1.16%
20,CN(Cc1noc(C2CC2)n1)C1CCN(Cc2nnc(C3CC3)o2)C1 (stereo not given),-8.04%

row,SMILES,Percent Effect
1,CC(C)c1nn(C)c(N2CCOCC2)c1CNCC(=O)N(C)C,-5.02%
2,CS(=O)(=O)NCc1ncn2c1CN(C(=O)CC1CCCC1)CCC2,-0.829%
3,Cc1nc(C2CCN(C(=O)CO)CC2)cc(N2CCOCC2)n1,0.691%
4,Cn1cc(CNCC2Cn3nnc(-c4ccccc4)c3CO2)cn1 (stereo not given),19%
5,CS(=O)(=O)c1ccccc1C(=O)NCCCN1CCc2ccccc2C1,-11.6%
6,CCOC(=O)N1CCN(C(=O)c2ccc3ccn(C)c3c2)CC1,5.11%
7,Cc1ccc(-c2cc(CN3CCCC(Cn4cncn4)C3)on2)cc1 (stereo not given),-3.73%
8,COc1ccc(C2CC(=O)Nc3c2nc2n3CCCC2)cc1OC (stereo not given),-4.25%
9,Cn1cc(CN2CCCN(C(=O)c3cn4ccccc4n3)CC2)cn1,15.2%
10,CCc1ccc(NC(=O)C2OC(c3cccs3)=NN2C(C)=O)cc1 (stereo not given),-26.1%
11,CC(=O)N1CCCN(CC(C)(O)c2cccc(C(F)(F)F)c2)CC1 (stereo not given),-9.58%
12,c1ncn(CC2CN(Cc3noc(C4CC4)n3)CCO2)n1 (stereo not given),-8.55%
13,Cc1c[nH]nc1C1CCCCN1C(=O)Cn1cc(Cl)cn1 (stereo not given),-20.3%
14,Cc1cnn(CC2CCCCN2CCCS(N)(=O)=O)c1 (stereo not given),-12.4%
15,Cn1cc(C(=O)N2CCCC(n3cccn3)C2)c2ccccc21 (stereo not given),-11.9%
16,CC(=O)N1CCC2(CC1)C(=O)N(CC1CC1)c1ccccc12,-7.42%
17,CC1CCN(C(=O)c2cccc3ncccc23)CC1,1.83%
18,O=C(c1cc2cc(F)ccc2[nH]1)N1CCC(Nc2cccnn2)CC1,-5.32%
19,Cc1nccn1-c1cccc(C2CCCN2S(=O)(=O)N(C)C)n1 (stereo not given),-24.5%
20,CC(C)CN1CCN(C)C2(CCN(Cc3ccsc3)CC2)C1=O,1.23%
